What was measured:
Assay in all cases: DAPPL (digital affinity profiling via proximity ligation, sequencing); 10 mM Tris-HCl pH 7.5, 50 mM NaCl, 1 mM DTT, 4% glycerol, room temperature, 30 min; GST-TFs on glutathione beads, 16-mer random dsDNA library, 0.1% formaldehyde crosslink after washing; high values mean tight binding
Conditions in all cases: protein: recombinant; tags: N-terminal GST; dsDNA, one strand shown
ELK1 = molecular target: T1, ELK1 (Homo sapiens, UniProt P19419 1-428)
T1 sequence: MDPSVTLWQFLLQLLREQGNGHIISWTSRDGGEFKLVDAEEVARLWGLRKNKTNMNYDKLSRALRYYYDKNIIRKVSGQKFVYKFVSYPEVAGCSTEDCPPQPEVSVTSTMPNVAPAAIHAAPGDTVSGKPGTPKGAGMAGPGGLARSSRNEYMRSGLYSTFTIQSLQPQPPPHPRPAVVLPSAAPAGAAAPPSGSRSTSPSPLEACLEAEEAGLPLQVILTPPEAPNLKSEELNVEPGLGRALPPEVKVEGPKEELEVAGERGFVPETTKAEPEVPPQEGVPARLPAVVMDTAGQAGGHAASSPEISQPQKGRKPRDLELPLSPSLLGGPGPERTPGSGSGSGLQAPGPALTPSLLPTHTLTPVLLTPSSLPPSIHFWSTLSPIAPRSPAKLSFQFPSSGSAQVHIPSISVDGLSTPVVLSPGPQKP
How it was run: (§1)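 Binding signal is each hexamer's read frequency for a factor divided by its frequency in the tag-only sample. The factors were GST-fused human transcription factors from yeast, captured on glutathione beads, DNA-barcoded and pooled with that sample. Pools were incubated with 200 nmole of a random double-stranded 16-mer DNA library in Tris/NaCl/DTT/glycerol buffer at room temperature for 30 min, then washed, crosslinked with 0.1% formaldehyde, proximity-ligated with BsaI/T4 ligase (1 h, 37 °C), PCR-amplified and sequenced on an Illumina NextSeq500.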

GABPA = molecular target: T2, GABPA (Homo sapiens, UniProt Q06546 1-454)
T2 sequence: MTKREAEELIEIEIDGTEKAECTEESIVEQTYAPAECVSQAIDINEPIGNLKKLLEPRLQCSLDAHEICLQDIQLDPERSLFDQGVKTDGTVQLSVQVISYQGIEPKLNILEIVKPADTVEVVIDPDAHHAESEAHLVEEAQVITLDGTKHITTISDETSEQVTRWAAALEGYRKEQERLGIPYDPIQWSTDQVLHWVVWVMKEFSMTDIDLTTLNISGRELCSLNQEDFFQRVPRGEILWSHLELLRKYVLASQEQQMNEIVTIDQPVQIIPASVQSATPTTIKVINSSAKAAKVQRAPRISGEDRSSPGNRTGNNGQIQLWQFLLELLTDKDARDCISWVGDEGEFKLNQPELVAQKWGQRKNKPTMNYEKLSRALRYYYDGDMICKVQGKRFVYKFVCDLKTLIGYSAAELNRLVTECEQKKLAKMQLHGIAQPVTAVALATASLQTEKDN
How it was run: as §1

ERG = molecular target: T3, ERG (Homo sapiens, UniProt P11308 1-479)
T3 sequence: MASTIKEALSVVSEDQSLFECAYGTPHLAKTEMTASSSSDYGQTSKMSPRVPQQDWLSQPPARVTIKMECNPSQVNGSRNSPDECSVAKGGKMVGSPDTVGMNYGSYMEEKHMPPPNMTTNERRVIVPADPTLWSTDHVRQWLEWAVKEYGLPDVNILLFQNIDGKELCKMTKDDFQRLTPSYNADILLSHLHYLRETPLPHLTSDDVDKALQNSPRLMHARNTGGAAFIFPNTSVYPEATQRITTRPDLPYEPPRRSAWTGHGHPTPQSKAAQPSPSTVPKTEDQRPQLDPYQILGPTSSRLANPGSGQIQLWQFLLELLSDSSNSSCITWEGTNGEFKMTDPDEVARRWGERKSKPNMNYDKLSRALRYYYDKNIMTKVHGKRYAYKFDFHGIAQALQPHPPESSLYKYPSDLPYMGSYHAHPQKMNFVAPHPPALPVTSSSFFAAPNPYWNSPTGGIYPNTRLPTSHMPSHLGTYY
How it was run: as §1

ELF1 = ELF1 (Homo sapiens, UniProt P32519 1-619)
Chain of ELF1 (P32519 whole entry): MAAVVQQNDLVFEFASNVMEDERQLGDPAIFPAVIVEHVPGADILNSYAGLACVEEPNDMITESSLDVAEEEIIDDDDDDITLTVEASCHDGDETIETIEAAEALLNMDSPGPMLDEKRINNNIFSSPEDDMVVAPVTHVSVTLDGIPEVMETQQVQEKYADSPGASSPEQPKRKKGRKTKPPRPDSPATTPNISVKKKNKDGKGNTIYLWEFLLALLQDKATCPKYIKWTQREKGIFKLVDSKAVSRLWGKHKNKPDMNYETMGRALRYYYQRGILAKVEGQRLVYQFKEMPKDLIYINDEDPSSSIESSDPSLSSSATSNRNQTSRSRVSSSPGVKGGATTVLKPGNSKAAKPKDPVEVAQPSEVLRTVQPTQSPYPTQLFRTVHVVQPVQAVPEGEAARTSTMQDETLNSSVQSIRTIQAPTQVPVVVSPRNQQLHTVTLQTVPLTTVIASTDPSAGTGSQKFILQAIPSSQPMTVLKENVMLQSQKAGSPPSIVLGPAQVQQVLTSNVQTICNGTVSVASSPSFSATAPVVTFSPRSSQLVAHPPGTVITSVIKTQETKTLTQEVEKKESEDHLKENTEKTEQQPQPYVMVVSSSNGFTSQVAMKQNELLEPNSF
How it was run: as §1

EHF = molecular target: T4, EHF (Homo sapiens, UniProt Q9NZC4 1-300)
T4 sequence: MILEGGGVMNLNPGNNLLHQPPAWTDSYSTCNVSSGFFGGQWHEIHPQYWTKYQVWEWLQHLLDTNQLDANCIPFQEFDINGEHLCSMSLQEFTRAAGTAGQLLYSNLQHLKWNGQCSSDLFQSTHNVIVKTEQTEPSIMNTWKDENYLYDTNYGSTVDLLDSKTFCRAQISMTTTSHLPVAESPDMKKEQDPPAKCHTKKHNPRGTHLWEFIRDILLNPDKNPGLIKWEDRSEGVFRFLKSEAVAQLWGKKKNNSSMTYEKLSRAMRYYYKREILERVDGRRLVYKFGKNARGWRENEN
How it was run: as §1

SPIB = SPIB (Homo sapiens, UniProt Q01892 1-262)
Chain of SPIB (Q01892 whole entry): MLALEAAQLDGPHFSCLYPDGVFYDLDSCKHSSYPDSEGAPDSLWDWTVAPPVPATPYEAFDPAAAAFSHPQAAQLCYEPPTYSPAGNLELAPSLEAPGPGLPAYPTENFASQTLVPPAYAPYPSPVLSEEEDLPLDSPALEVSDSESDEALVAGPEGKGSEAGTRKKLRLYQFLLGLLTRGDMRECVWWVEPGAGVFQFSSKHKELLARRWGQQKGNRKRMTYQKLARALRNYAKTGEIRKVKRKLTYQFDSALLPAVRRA
How it was run: as §1

FEV = molecular target: T5, FEV (Homo sapiens, UniProt Q99581 1-238)
T5 sequence: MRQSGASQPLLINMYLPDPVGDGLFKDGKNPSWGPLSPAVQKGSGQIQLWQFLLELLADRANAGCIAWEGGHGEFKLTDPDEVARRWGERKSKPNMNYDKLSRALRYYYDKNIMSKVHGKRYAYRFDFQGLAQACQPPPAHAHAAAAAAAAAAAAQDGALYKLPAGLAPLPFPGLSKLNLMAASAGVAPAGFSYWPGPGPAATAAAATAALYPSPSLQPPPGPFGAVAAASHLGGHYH
How it was run: as §1

ETV5 = ETV5 (Homo sapiens, UniProt P41161 1-510)
Chain of ETV5 (P41161 whole entry): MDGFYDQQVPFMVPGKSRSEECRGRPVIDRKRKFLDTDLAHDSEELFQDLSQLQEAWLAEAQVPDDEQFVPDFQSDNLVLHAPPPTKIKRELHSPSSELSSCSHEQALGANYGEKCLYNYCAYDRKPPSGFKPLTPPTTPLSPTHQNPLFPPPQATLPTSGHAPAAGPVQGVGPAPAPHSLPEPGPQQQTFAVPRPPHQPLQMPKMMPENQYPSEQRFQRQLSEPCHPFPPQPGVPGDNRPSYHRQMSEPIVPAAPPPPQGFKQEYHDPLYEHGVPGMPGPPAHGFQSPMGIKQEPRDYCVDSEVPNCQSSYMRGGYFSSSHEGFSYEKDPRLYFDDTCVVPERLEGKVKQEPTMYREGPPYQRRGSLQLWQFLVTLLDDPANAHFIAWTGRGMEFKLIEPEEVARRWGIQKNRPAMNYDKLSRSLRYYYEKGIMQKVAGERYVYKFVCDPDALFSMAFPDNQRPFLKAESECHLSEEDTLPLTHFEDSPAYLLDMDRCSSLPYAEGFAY
How it was run: as §1

ELF4 = ELF4 (Homo sapiens, UniProt Q99607 1-663)
Chain of ELF4 (Q99607 whole entry): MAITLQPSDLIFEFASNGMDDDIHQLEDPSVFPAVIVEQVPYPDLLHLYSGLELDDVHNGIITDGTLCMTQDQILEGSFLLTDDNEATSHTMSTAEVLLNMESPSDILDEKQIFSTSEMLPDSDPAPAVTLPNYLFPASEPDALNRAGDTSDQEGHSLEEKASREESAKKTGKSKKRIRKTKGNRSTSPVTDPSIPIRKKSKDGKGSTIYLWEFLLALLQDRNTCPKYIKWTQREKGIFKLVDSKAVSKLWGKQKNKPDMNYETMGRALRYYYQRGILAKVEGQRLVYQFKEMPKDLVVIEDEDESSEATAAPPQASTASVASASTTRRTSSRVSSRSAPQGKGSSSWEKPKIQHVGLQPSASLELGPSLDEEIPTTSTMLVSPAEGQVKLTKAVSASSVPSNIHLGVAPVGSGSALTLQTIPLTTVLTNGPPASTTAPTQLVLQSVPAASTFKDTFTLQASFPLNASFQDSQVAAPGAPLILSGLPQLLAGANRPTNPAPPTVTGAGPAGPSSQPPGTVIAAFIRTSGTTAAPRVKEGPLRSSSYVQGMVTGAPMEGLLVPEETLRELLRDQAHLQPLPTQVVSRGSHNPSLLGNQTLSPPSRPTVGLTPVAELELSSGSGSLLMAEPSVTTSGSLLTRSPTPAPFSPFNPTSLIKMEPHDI
How it was run: as §1

ELK4 = molecular target: T6, ELK4 (Homo sapiens, UniProt P28324-2 1-405)
T6 sequence: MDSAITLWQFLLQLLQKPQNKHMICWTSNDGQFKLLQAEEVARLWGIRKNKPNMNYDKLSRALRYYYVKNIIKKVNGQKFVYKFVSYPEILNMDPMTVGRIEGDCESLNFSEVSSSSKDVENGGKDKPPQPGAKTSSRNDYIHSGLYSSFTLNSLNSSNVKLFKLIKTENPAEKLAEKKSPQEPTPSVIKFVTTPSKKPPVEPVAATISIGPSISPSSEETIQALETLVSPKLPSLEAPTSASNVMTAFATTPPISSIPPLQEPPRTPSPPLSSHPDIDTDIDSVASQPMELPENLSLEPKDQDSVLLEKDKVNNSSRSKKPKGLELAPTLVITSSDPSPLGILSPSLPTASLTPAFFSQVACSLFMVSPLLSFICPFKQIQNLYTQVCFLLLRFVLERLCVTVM
How it was run: as §1

ETV2 = molecular target: T7, ETV2 (Homo sapiens, UniProt O00321 1-342)
T7 sequence: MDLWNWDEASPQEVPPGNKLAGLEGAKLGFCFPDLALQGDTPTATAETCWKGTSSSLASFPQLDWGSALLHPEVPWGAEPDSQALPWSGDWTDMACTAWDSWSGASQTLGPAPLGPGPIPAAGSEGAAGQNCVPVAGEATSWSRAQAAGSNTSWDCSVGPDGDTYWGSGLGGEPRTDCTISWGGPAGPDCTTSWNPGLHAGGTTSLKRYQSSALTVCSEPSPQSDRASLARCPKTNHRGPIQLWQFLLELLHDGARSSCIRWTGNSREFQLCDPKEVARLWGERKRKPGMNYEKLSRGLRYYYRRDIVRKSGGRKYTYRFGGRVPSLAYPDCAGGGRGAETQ
How it was run: as §1

ELF3 = molecular target: T8, ELF3 (Homo sapiens, UniProt P78545 1-371)
T8 sequence: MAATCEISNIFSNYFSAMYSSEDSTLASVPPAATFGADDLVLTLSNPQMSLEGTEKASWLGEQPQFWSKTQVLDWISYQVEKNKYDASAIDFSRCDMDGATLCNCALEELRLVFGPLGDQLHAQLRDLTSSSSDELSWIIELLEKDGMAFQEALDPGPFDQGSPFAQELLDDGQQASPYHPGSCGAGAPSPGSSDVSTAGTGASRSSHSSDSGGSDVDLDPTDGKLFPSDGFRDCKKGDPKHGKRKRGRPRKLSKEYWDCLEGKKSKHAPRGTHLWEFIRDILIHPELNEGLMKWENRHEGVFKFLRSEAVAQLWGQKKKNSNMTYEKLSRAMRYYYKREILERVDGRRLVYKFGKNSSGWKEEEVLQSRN
How it was run: as §1

ETV1 = ETV1 (Homo sapiens, UniProt P50549 1-477)
Chain of ETV1 (P50549 whole entry): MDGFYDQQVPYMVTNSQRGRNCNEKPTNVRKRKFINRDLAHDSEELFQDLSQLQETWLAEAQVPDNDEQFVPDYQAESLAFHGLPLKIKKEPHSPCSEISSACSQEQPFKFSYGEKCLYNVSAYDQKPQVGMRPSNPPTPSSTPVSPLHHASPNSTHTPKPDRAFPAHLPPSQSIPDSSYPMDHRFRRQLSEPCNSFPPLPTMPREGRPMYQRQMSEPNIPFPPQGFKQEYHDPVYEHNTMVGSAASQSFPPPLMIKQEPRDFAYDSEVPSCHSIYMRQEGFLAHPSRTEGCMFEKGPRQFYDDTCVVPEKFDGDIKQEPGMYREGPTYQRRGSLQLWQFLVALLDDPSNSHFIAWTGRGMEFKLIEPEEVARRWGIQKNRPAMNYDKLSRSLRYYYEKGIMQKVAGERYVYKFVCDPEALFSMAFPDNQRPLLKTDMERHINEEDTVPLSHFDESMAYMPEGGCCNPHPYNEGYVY
How it was run: as §1

ERF = molecular target: T9, ERF (Homo sapiens, UniProt P50548 1-548)
T9 sequence: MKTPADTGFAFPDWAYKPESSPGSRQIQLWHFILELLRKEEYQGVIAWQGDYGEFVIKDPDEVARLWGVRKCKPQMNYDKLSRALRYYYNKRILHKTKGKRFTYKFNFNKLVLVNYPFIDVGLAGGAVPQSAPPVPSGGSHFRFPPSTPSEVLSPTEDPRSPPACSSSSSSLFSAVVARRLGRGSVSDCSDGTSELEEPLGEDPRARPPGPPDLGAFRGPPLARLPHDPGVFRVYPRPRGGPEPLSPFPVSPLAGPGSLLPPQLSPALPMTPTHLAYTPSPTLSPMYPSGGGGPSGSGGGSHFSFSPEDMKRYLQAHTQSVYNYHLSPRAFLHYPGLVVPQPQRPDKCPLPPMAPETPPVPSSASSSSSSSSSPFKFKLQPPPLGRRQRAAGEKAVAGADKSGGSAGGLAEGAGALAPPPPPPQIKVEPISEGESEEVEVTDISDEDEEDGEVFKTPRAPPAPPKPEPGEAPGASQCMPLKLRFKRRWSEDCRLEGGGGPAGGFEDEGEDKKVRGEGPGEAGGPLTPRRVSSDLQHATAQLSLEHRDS
How it was run: as §1

ETV3L = molecular target: T10, ETV3L (Homo sapiens, UniProt Q6ZN32 1-361)
T10 sequence: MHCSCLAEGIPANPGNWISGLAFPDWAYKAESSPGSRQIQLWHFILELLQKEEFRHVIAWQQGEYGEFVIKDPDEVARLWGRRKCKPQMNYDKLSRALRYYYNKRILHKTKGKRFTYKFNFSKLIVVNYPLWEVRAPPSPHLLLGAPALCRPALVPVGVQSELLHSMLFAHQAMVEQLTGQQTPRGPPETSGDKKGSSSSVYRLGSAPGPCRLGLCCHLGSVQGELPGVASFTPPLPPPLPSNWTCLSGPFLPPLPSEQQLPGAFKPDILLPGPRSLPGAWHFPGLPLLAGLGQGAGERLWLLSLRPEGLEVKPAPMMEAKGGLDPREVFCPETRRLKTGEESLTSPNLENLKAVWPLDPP
How it was run: as §1

ETS2 = molecular target: T11, ETS2 (Homo sapiens, UniProt P15036 1-469)
T11 sequence: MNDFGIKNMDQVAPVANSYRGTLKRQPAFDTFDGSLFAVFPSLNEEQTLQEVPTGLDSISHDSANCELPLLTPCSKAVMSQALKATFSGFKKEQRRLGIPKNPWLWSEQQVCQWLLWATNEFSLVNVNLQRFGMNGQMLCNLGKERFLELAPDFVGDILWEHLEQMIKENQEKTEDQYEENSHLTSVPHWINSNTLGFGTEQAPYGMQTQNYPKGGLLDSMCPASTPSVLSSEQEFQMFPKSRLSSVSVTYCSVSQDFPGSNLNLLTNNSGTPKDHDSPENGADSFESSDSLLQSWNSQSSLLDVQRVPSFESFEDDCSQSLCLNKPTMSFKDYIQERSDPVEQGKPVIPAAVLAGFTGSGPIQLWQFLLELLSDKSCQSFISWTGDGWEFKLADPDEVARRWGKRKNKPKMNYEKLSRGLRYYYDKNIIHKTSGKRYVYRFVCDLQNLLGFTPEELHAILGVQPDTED
How it was run: as §1

ETV7 = molecular target: T12, ETV7 (Homo sapiens, UniProt Q9Y603 1-341)
T12 sequence: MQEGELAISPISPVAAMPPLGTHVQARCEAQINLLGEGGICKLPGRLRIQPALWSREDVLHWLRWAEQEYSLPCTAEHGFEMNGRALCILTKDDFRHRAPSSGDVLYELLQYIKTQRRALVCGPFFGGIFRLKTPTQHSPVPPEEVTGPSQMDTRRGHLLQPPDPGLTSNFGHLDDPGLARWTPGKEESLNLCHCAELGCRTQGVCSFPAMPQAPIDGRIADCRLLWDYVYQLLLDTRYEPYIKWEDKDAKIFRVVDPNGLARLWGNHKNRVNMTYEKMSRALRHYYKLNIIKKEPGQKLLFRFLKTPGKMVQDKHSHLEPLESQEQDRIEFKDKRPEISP
How it was run: as §1

ETV3 = molecular target: T13, ETV3 (Homo sapiens, UniProt P41162-2 1-143)
T13 sequence: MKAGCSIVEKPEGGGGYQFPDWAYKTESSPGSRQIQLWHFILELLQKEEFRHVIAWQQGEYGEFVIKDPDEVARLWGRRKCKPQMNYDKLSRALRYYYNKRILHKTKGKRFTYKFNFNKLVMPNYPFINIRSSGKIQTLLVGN
How it was run: as §1

ETV6 = ETV6 (Homo sapiens, UniProt P41212 1-452)
Chain of ETV6 (P41212 whole entry): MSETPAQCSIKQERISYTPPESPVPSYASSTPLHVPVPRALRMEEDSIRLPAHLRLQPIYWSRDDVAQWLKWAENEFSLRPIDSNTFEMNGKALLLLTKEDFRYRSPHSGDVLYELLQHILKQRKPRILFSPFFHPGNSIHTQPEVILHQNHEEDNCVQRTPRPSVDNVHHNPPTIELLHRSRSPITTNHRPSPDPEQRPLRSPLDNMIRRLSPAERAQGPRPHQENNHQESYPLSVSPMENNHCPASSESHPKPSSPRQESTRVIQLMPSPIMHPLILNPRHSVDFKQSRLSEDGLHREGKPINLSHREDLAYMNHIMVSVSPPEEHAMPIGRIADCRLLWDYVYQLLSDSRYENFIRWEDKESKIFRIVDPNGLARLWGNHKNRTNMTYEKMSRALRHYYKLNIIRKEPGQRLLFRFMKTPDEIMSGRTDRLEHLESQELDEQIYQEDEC
How it was run: as §1

GCGTCT
binding signal (ELK1): 1.05 fold enrichment (6-mer frequency, TF over GST control)
binding signal (GABPA): 1.02 fold enrichment (6-mer frequency, TF over GST control)
binding signal (ERG): 1.08 fold enrichment (6-mer frequency, TF over GST control)
binding signal (ELF1): 1.08 fold enrichment (6-mer frequency, TF over GST control)
binding signal (EHF): 1.08 fold enrichment (6-mer frequency, TF over GST control)
binding signal (SPIB): 1.19 fold enrichment (6-mer frequency, TF over GST control)
binding signal (FEV): 1.08 fold enrichment (6-mer frequency, TF over GST control)
binding signal (ETV5): 1.04 fold enrichment (6-mer frequency, TF over GST control)
binding signal (ELF4): 1.04 fold enrichment (6-mer frequency, TF over GST control)
binding signal (ELK4): 1.11 fold enrichment (6-mer frequency, TF over GST control)
binding signal (ETV2): 1.1 fold enrichment (6-mer frequency, TF over GST control)
binding signal (ELF3): 1.34 fold enrichment (6-mer frequency, TF over GST control)
binding signal (ETV1): 1.18 fold enrichment (6-mer frequency, TF over GST control)
binding signal (ERF): 1.12 fold enrichment (6-mer frequency, TF over GST control)
binding signal (ETV3L): 1.1 fold enrichment (6-mer frequency, TF over GST control)
binding signal (ETS2): 1.04 fold enrichment (6-mer frequency, TF over GST control)
binding signal (ETV7): 1.1 fold enrichment (6-mer frequency, TF over GST control)
binding signal (ETV3): 1.11 fold enrichment (6-mer frequency, TF over GST control)
binding signal (ETV6): 1.04 fold enrichment (6-mer frequency, TF over GST control)

Source: article PMC7862700, “An all-to-all approach to the identification of sequence-specific readers for epigenetic DNA modifications on cytosine”
